Source: PubChem BioAssay AID743279 (National Center for Advancing Translational Sciences (NCATS), 2014)
Screen size: about 360,000 compounds; about 17,000 (4.7%) were called active. Another 5% or so got no clear call; they are omitted. The full list was thinned out, with actives kept by preference. A number with no mark means an inactive call. Cut-off read from the data, not from the text of the source: active = activity change below about -50%; inconclusive = mostly about -30% to -49%; inactive = weaker than that.

Assay: qHTS for Inhibitors of Inflammasome Signaling: IL-1-beta AlphaLISA Primary Screen
Conditions: THP-1 LPS/ATP IL-1B secretion, 16 h; at 57.5 µM, active compounds read low
Method in brief: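 Secreted IL-1B measured by AlphaLISA bead assay after 16 h compound exposure of THP-1 cells; compounds (final up to 57.5 uM) added 1 h before LPS (250 ng/mL) and ATP (1.25 mM) stimulation; lower signal means less secretion.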
% is set by controls: 0 for no effect and ±100 for the full control effect.

In order of rising activity change:
1. COc1ccc(C(CNC(=O)c2ccc(OCc3cscn3)cc2)N2CCCC2)cc1 (centres undefined)  -24.7%
2. COc1cccc(/C=C2\SC(=S)N(CCCC(=O)N3CCOCC3)C2=O)c1  -22.2%
3. CN1CCC(N(C)C(=O)c2ccc(Cl)c(S(=O)(=O)Nc3ccc(Cl)cc3)c2)CC1  -20%
4. NC1=NOC(=O)C1C1CCCCC1 (centres undefined)  -14.1%
5. O=C(Nc1cc(F)ccc1F)c1ccc2c(=O)n3c(nc2c1)CCC3  -13.9%
6. CC1(c2cccc(N)c2)OCCO1  -13.4%
7. O=C(c1cnc(Cl)c(Cl)c1)N1CCN(S(=O)(=O)c2ccc(F)cc2)CC1  -12.3%
8. Cc1nc(-c2ccc(F)cc2)c(CC(=O)Nc2cccc(S(=O)(=O)N3CCOCC3)c2)s1  -11.9%
9. O=[N+]([O-])c1ccc(CN2CC(N3CCC(c4ccccc4)CC3)CS2(=O)=O)cc1 (centres undefined)  -10.2%
10. Cc1ccc(S(=O)(=O)N2CCN(C(=O)COC(=O)c3c(C)cc(C)cc3C)CC2)c(C)c1  -9.93%
11. CCCCNC(=O)CCn1c(=O)c2ccccc2n(Cc2cc(C)ccc2C)c1=O  -9.41%
12. COc1ccc(-n2nc3c(N4CCC(C(=O)NCc5ccccc5)CC4)nnc(C)c3c2C)cc1  -9.21%
13. CC(C)(C)OC(=O)NCCCCCNC(=O)c1[nH]cnc1C(=O)Nc1nccs1  -8.09%
14. OC(c1cc(Cl)cc(Cl)c1)c1ncc(-c2ccccc2C(F)(F)F)[nH]1 (centres undefined)  -7.73%
15. Cc1nc(-c2ccc(F)cc2)c(CC(=O)N2CCN(S(=O)(=O)c3ccc(F)cc3)CC2)s1  -7.47%
16. O=C(NNC(=O)C1CCCC1)c1ccc(F)cc1  -5.32%
17. O=C(CN1C(=O)/C(=C\c2ccccc2F)SC1=S)Nc1nc2ccccc2s1  -3.88%
18. CCC(=O)N1CCCC1(C)C(=O)Nc1ccc2c(c1)CCN2C(C)=O (centres undefined)  -2.74%
19. CC(C)NC(=O)C1(C)CCCCCN1C(=O)c1ccc(-c2ccccc2)cc1 (centres undefined)  -2.6%
20. COc1cccc(C(NC(C)=O)c2nc(-c3cnc4ccccc4c3)cs2)c1 (centres undefined)  -1.76%
21. Cc1cccc(-c2cnc(C(O)c3ccc4ccccc4c3)[nH]2)c1 (centres undefined)  0%
22. CCCc1cc(=O)[nH]c(SCC(=O)N2CCN(S(=O)(=O)c3ccc(C)cc3C)CC2)n1  0%
23. O=C(/C=C/[C@H]1O[C@@H](n2cnc3c(NC(=O)c4ccccc4)ncnc32)[C@H](O)[C@@H]1O)NCc1ccccc1  1.22%
24. CC(C(=O)Nc1ccc(O)c(C(=O)O)c1)N1C(=O)/C(=C/c2cccs2)SC1=S (centres undefined)  3.56%
25. COc1ccc(CNC(=O)CN2C(=O)NC3(CCCc4sccc43)C2=O)cc1 (centres undefined)  8.42%
26. CCc1noc(C)c1C(=O)NNC(=O)c1ccc(F)cc1  10.8%
27. Clc1ccc(CN2CCN(/N=C/c3cccnc3)CC2)cc1  11.9%
28. COc1ccc(S(=O)(=O)N[C@@H]2C=C[C@@H](CC(=O)N3CCc4ccccc4C3)O[C@@H]2CO)cc1  12.3%
29. COC(=O)c1ccc2nc(-c3ccc(F)cc3)c(Cc3ccc(C)cc3)n2c1  14.8%
30. CCOc1ccc(CNC(=O)C2CCCN(c3nnc(C)c4c(C)n(-c5ccccc5)nc34)C2)cc1 (centres undefined)  17.4%
31. CCN1CCN(C(=O)C2CCN(S(=O)(=O)c3cc(Cl)ccc3Cl)CC2)CC1  24.2%
32. CCOc1cc(/C=C(/C#N)c2ccc(Cl)cc2)cc(Cl)c1OCC(=O)O  31.7%
33. COc1ccc(/C=C2/SC(=O)N(CCCCCC(=O)Nc3ccccc3C(=O)O)C2=S)cc1  34.4%
34. Cc1ccccc1C1=N/C(=C/c2cccnc2)C(=O)O1  38.6%

In the case of `CC(=O)N1CCN(S(=O)(=O)c2c(F)cc(F)c(Cl)c2F)CC1`, the activity change is reported as -92.4% (active).
With `C=CC(=O)OCCOCCOCCOCCOC(=O)C=C` the activity change was -108% (active).
With `O=C(CCCN1C(=O)/C(=C/c2cccs2)SC1=S)Nc1ccc(O)cc1` the activity change was -71.2% (active).
With `O=C(CCCN1C(=O)/C(=C\c2ccccc2)SC1=S)Nc1ccccc1O` the activity change was -71.6% (active).
With `O=C(/C=C/c1ccc([N+](=O)[O-])o1)NNC(=O)c1ccc(F)cc1` the activity change was -102% (active).
In the case of `O=C1/C(=C\c2cccnc2)CN(Cc2ccccc2)C/C1=C\c1cccnc1`, the activity change is reported as -107% (active).
For `CC(C)N=C1CCCC1C(=S)SSC(=S)C1CCCC1=NC(C)C` (centres undefined), the activity change was -104% (active).
With `CCc1ccc(CNC(=O)C2CCN(c3nnc(C)c4c(C)n(-c5ccc(C)cc5)nc34)CC2)cc1` the activity change was -55% (active).
In the case of `Cc1ccc(S(=O)(=O)N2CCN(C(=O)CSc3cc(C)ccc3C)CC2)c(C)c1`, the activity change is reported as -51.4% (active).
With `Cc1ccc(S(=O)(=O)N2CCN(C(=O)Cc3sc(C)nc3-c3ccc(F)cc3)CC2)c(C)c1` the activity change was -50.5% (active).
